In PubChem BioAssay:
Several values for one entry are separate records, joined by “and”; a condition that tells them apart may be missing. Identical values can stand only once. Records with an inconclusive call do not appear. Some compounds were tested as several samples or in several runs, with calls that do not always agree. Activity calls are given as the source filed them.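 The calls were made as follows, unless noted: active = thallium flux through the channel raised or lowered by more than 3 SD from vehicle-only wells, actives on both sides; inactive = the rest.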

Legend:
[1] = circadian clock period modulators, cell-based, LOPAC library, luminescence reporter (AID 2774; call rule not given here;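 also: values are relative to mean of DMSO wells on each plate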); settings: circadian reporter cells, at 7 µM, actives lie on both sides
[2] = stimulators of insulin release from INS-1E, primary screen, cell-based, 5 mM glucose, NPC library (AID 1117329;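 active = compound raises insulin release from rat beta cells at 5 mM glucose, no numeric limit stated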); settings: rat INS-1E insulin secretion, at 10 µM, stronger effect = higher value
[3] = growth inhibition of GSK3B-pretreated HCT116 cells – cell-based, CellTiter-Glo, 0.2 to 20 µM (AID 1117336;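 active = compounds lowering colon cancer cell viability after pretreatment blocking the GSK3B kinase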); settings: HCT116 viability after GSK3B inhibitor, at 20 µM, stronger effect = higher value
[4] = inhibition of endothelial tube formation, primary screen, imaging, VEGF stimulated, CD31 staining, tube area, NPC library (AID 1117340;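 active = compound that reduces growth-factor-driven endothelial tube area in a mixed cell culture, no cutoff stated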); settings: VEGF-stimulated ADSC/ECFC co-culture, at 10 µM, stronger effect = higher value
[5] = glucagon-like peptide 1 release enhancers, primary assay, NCI-H716 cell line, NPC library (AID 1117341;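 active = compound raises GLP1 secretion from the human gut endocrine cells, with no numeric limit stated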); settings: NCI-H716 cells, at 10 µM, stronger effect = higher value
[6] = HCT116 colon cancer cell growth inhibition, primary screen, CellTiter-Glo luminescence, NPC library (AID 1117342;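 active = compounds that lower survival of HCT116 colon cancer cells in the luminescence readout, no numeric limit stated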); settings: at 20 µM (top of the series)
[7] = CellTiter-Glo luminescent readout of SW480 viability loss, NPC library primary (AID 1117343;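 active = compounds that lower viability of the colon cancer cells in the luminescence readout, with no numeric limit stated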); settings: CellTiter-Glo luminescence; at 20 µM (top of the series) unless noted
[8] = decreased DLD-1 cellular survival, CellTiter-Glo luminescent readout, NPC compound collection, primary HTS (AID 1117346;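 active = compounds that lower survival of DLD-1 colon cancer cells in the luminescence readout, no cutoff given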); settings: DLD-1 viability, CellTiter-Glo luminescence; at 20 µM (top of the series)
[9] = modulation of C. elegans fzo-1 (AID 1259413; call rule not given here;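 also: fzo-1 mutant C. elegans worms in liquid wells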); settings: C. elegans fzo-1 modulator screen, mean read-out; stronger effect = higher value
[10] = system: Aerobactin synthetase IucA (Klebsiella pneumoniae); test: IucA aerobactin synthetase inhibitors, biochemical, Tocris library, absorbance (AID 1345561; call rule not given here;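 also: 100% = enzyme without compound and 0% = no enzyme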); settings: purified IucA enzyme assay, absorbance (OD) read-out; stronger effect = lower value;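 tested at 8 µM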
[11] = SU-DIPG-VI glioma cell viability, MIPE4.0 library, CellTiter-Glo luminescence, qHTS (AID 1347066; cut-off not given, nearly all actives have AC50 up to about 30 µM;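 also: cells exposed to compound for 48 hours before readout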); settings: CellTiter-Glo ATP luminescence
[12] = system: F380Y/beta1; test: modulators of BK channel variants, profiling panel, selectivity assay, cell-based, U2OS BacMam, thallium flux, beta subunits (AID 1259406); settings: at 30 µM;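 also: initial slope of Thallos dye fluorescence rise after thallium is added; log ratio against the mean of 0.3% DMSO vehicle wells on the same plate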
[13] = system: F380Y/beta4; test: as above; settings: at 30 µM
[14] = system: R275C/beta4; test: as above; settings: at 30 µM
[15] = system: R275C/Slo1WT/beta2; test: as above; settings: at 30 µM
[16] = polyglutamine-triggered caspase-3 activation inhibitors, cell-based (AID 1583); settings: polyglutamine-induced caspase-3 activation, cell assay; stronger effect = higher value;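 tested at 10 µM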
[17] = suppressors of polyQ aggregation in yeast, 75Q-TubU reporter (AID 1593); settings: Yeast 75Q polyglutamine aggregation reporter
[18] = inhibitors of mitochondrial cytochrome c release, biochemical, purified mitochondria (AID 1603); settings: stronger effect = lower value;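 also: mouse liver mitochondria challenged with calcium chloride; signal normalized to the plate average as 100%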
[19] = phospholipid biosynthesis inhibitors in animal cells, primary screen, cell-based, LOPAC library, screen 4 (AID 1347384; call rule not given here); settings: phospholipid biosynthesis inhibition screen, at 10 µM
[20] = modifiers of HSF1 nuclear foci, imaging, Selleck Cancer Library (AID 1347162; in the data active = plate-normalised HSF1 focus index below about 0.46); settings: human cells, at 10 µM; SSMD: measured here: HSF1 foci SSMD mean; cell count: measured here: cell number; plate-normalised HSF1 focus index: stronger effect = lower value

O=C(NCC1CCCCN1)c1cc(OCC(F)(F)F)ccc1OCC(F)(F)F (stereo not drawn)
inactive: period change [1] 0.075 h | insulin secretion stimulation [2] 3.7% | viability decrease [3] -3.9% | tube area decrease [4] -3.2% | GLP1 secretion stimulation [5] 1.7% | inhibition of viability [6] 21.7% | viability decrease (inhibition) [7] 1.6% | viability decrease (inhibition) [8] -7.6% | mean signal [9] 257 | remaining activity [10] 117% | outcome [11]

Clc1ccccc1CN1CCc2sccc2C1
inactive: insulin secretion stimulation [2] -2.1% | viability decrease [3] 13.8% | tube area decrease [4] 5.4% | GLP1 secretion stimulation [5] -2.6% | inhibition of viability [6] 3.9% | viability decrease (inhibition) [8] 32.4% | mean signal [9] 271 | outcome [11] | log fold change Tl+ flux [14] -0.0465 | log fold change Tl+ flux [15] 0.00594
active: viability decrease (inhibition) [7] 70.5% | log fold change Tl+ flux [12] -0.0989 | log fold change Tl+ flux [13] -0.152

CC1(C)[C@H](C(=O)O)N2C(=O)C[C@H]2S1(=O)=O
inactive: insulin secretion stimulation [2] -1.5% | viability decrease [3] 0.3% | tube area decrease [4] -3.3% | GLP1 secretion stimulation [5] -0.3% | inhibition of viability [6] -13.6% | viability decrease (inhibition) [7] 6.5% | viability decrease (inhibition) [8] 3.8% | outcome [11]

COc1ccc(-c2nc3ccc(C4=NNC(=O)CC4C)cc3[nH]2)cc1 (stereo not drawn)
inactive: insulin secretion stimulation [2] 2.8% | viability decrease [3] 18.3% | GLP1 secretion stimulation [5] 6.8% | viability decrease (inhibition) [7] 43% | outcome [11]
active: tube area decrease [4] 80.8% | inhibition of viability [6] 61.7% | viability decrease (inhibition) [8] 52.3%

C[N+]1(C)CCC(OC(=O)C(O)(c2ccccc2)C2CCCC2)C1 (stereo not drawn)
0.0815 (active) and 0.0504 (inactive): log fold change Tl+ flux [15]
inactive: insulin secretion stimulation [2] 1.8% | viability decrease [3] -4% | tube area decrease [4] -0.8% | GLP1 secretion stimulation [5] -0.5% | inhibition of viability [6] 11.3% | viability decrease (inhibition) [7] -15.2% | viability decrease (inhibition) [8] 2% | mean signal [9] 254 | log fold change Tl+ flux [12] 0.0124 and -0.000209 | log fold change Tl+ flux [13] -0.00589 and 0.00112 | log fold change Tl+ flux [14] 0.0451 and -0.0272

NCCCC(O)(P(=O)(O)O)P(=O)(O)O
inactive: insulin secretion stimulation [2] 2.3% | viability decrease [3] 6.9% | tube area decrease [4] -27.4% | GLP1 secretion stimulation [5] 1.2% | inhibition of viability [6] 1.17% | viability decrease (inhibition) [7] -1.7% | viability decrease (inhibition) [8] -3.8%

CS(=O)(=O)c1ccc([C@@H](O)[C@@H](CF)NC(=O)C(Cl)Cl)cc1
inactive: insulin secretion stimulation [2] 1.8% | viability decrease [3] -7.1% | tube area decrease [4] 10.2% | GLP1 secretion stimulation [5] 0.9% | inhibition of viability [6] 14.2% | viability decrease (inhibition) [7] 17.1% | viability decrease (inhibition) [8] 13.6%

O=C(O)CCn1c2c(c3ccccc31)C[C@H](NS(=O)(=O)c1ccc(F)cc1)CC2
inactive: insulin secretion stimulation [2] 0.95% | viability decrease [3] 8.7% | tube area decrease [4] -6.1% | GLP1 secretion stimulation [5] -0.3% | inhibition of viability [6] 5.1% | viability decrease (inhibition) [7] -25.4% | viability decrease (inhibition) [8] -0.3% | outcome [11]

O=C(O)c1cn(C2CC2)c2cc(N3CCNCC3)c(F)cc2c1=O
1.03: cytochrome c release ratio [18]
inactive: insulin secretion stimulation [2] -0.6% | viability decrease [3] -4.5% | tube area decrease [4] -29.4% | GLP1 secretion stimulation [5] 1.9% | inhibition of viability [6] 8.6% | viability decrease (inhibition) [7] 12.3% | viability decrease (inhibition) [8] -5% | outcome [11]
1.22: score [17]
8.05%: inhibition [16]

CC(C)(C)c1ccc(C(O)CCCN2CCC(C(O)(c3ccccc3)c3ccccc3)CC2)cc1 (stereo not drawn)
0.48: score [17]
active: viability decrease [3] 101% | tube area decrease [4] 98.4% | GLP1 secretion stimulation [5] 70% | inhibition of viability [6] 102% | viability decrease (inhibition) [7] 142% | viability decrease (inhibition) [8] 103%
inactive: period change [1] 0.22 h | insulin secretion stimulation [2] 5.9% | outcome [19]
70.6%: inhibition [16]
4.87: cytochrome c release ratio [18]

CC(C)(C(=O)O)c1ccc(C(O)CCCN2CCC(C(O)(c3ccccc3)c3ccccc3)CC2)cc1 (stereo not drawn)
inactive: period change [1] 0.08 h | insulin secretion stimulation [2] 2.1% | viability decrease [3] 1.3% | tube area decrease [4] -20.5% | GLP1 secretion stimulation [5] -2.2% | inhibition of viability [6] -3.77% | viability decrease (inhibition) [7] 33.1% | viability decrease (inhibition) [8] -0.4% | mean signal [9] 241 | remaining activity [10] 89.1% | outcome [19] | log fold change Tl+ flux [12] -0.0158 | log fold change Tl+ flux [13] -0.0315 | log fold change Tl+ flux [14] 0.0234 | log fold change Tl+ flux [15] 0.0197

O=S(=O)(c1cccc2cnccc12)N1CCCNCC1
inactive: insulin secretion stimulation [2] 4.95% | viability decrease [3] 18.1% | tube area decrease [4] -19.8% | GLP1 secretion stimulation [5] -2.6% | inhibition of viability [6] 24.3% | viability decrease (inhibition) [7] -4.3% | viability decrease (inhibition) [8] 15.4% | remaining activity [10] 109% | outcome [11]

CC(C)c1c(C(=O)Nc2ccccc2)c(-c2ccccc2)c(-c2ccc(F)cc2)n1CC[C@@H](O)C[C@@H](O)CC(=O)O
inactive: insulin secretion stimulation [2] 3.7% | GLP1 secretion stimulation [5] 5.8% | outcome [19]
active: viability decrease [3] 95.5% | tube area decrease [4] 67.8% | inhibition of viability [6] 81.6% | viability decrease (inhibition) [7] 96.3% | viability decrease (inhibition) [8] 68.1%

Cc1ccc(/C(=C\CN2CCCC2)c2ccccn2)cc1
inactive: period change [1] 0.045 h | viability decrease [3] -2.3% | tube area decrease [4] -2.9% | GLP1 secretion stimulation [5] -2.1% | inhibition of viability [6] -50.9% | viability decrease (inhibition) [8] -45.1% | remaining activity [10] 77.2% | outcome [19]
1.11: cytochrome c release ratio [18]
1.45: score [17]
21.1%: inhibition [16]
active: insulin secretion stimulation [2] 24% | viability decrease (inhibition) [7] 6.5%

C[C@@H](O[C@H]1OCCN(Cc2n[nH]c(=O)[nH]2)[C@H]1c1ccc(F)cc1)c1cc(C(F)(F)F)cc(C(F)(F)F)c1
active: viability decrease [3] 99% | tube area decrease [4] 108% | inhibition of viability [6] 97.5% | viability decrease (inhibition) [7] 102% | viability decrease (inhibition) [8] 100%
inactive: insulin secretion stimulation [2] 1.6% | GLP1 secretion stimulation [5] -2.9%

CC(C)n1c(/C=C/[C@@H](O)C[C@@H](O)CC(=O)O)c(-c2ccc(F)cc2)c2ccccc21
inactive: insulin secretion stimulation [2] 3.6% | GLP1 secretion stimulation [5] 1.4% | mean signal [9] 243 | plate-normalised HSF1 focus index [20] 1.13 | log fold change Tl+ flux [12] 0.0905 | log fold change Tl+ flux [13] 8.3e-05 | log fold change Tl+ flux [14] 0.103 | log fold change Tl+ flux [15] 0.0615
2.42: SSMD [20]
active: viability decrease [3] 97.8% | tube area decrease [4] 100% | inhibition of viability [6] 88.8% | viability decrease (inhibition) [7] 111% | viability decrease (inhibition) [8] 50.2%
6600: cell count [20]

O=C(O)COCCN1CCN(C(c2ccccc2)c2ccc(Cl)cc2)CC1 (stereo not drawn)
inactive: insulin secretion stimulation [2] 4.3% | viability decrease [3] -8.4% | tube area decrease [4] 2.5% | GLP1 secretion stimulation [5] 1.4% | inhibition of viability [6] 11.2% | viability decrease (inhibition) [7] -6.6% | viability decrease (inhibition) [8] 8.8% | mean signal [9] 254 | remaining activity [10] 109% | outcome [11] | outcome [19] | log fold change Tl+ flux [12] 0.0627 | log fold change Tl+ flux [13] 0.0511 | log fold change Tl+ flux [14] 0.0338 | log fold change Tl+ flux [15] -0.0639

CN(C)C(=N)N=C(N)N
inactive: insulin secretion stimulation [2] -2.3% | viability decrease [3] -7% | tube area decrease [4] -11.5% | GLP1 secretion stimulation [5] 3.1% | inhibition of viability [6] -25.7% | viability decrease (inhibition) [7] 17% | viability decrease (inhibition) [8] -1.55%

CC(C)(C)CC(C)(C)c1ccc(OCCOCC[N+](C)(C)Cc2ccccc2)cc1
-0.06: score [17]
70.8%: inhibition [16]
15.9: cytochrome c release ratio [18]
inactive: insulin secretion stimulation [2] 4.2%
active: viability decrease [3] 102% | tube area decrease [4] 110% | GLP1 secretion stimulation [5] 89.6% | inhibition of viability [6] 103% | viability decrease (inhibition) [7] 145% | viability decrease (inhibition) [8] 106%

CN(C)c1nc(N(C)C)nc(N(C)C)n1
inactive: plate-normalised HSF1 focus index [20] 1.03
0.836: SSMD [20]
7300: cell count [20]

CCc1ccc(CCOc2ccc(CC3SC(=O)NC3=O)cc2)nc1 (stereo not drawn)
7530: cell count [20]
-1.24: SSMD [20]
inactive: plate-normalised HSF1 focus index [20] 0.926

CC(=O)OCC(=O)[C@@]1(O)CC[C@H]2[C@@H]3CCC4=CC(=O)CC[C@]4(C)[C@H]3[C@@H](O)C[C@@]21C
inactive: log fold change Tl+ flux [12] -0.0206 | log fold change Tl+ flux [13] 0.0297 | log fold change Tl+ flux [14] -0.0187 | log fold change Tl+ flux [15] -0.0133

Cc1ccc(N(CC2=NCCN2)c2cccc(O)c2)cc1
inactive: period change [1] -0.015 h | mean signal [9] 229 | outcome [11] | outcome [19]
0.92%: inhibition [16]
0.77: cytochrome c release ratio [18]
1.23: score [17]
